# The supplement of paper PMC8728848
# About 410 targets per protein were measured; listed, in parts, are those with the strongest signals and a random draw of the rest.
# B1: Odorranalectin (Odorrana grahami), B3TFE9_RANGR (peptide)
# chain: YASPKCFRYPNGVLACT
# B2: Sebin2 (Coprinopsis cinerea), A8PE78 (protein)
# chain: MTTPFYAYCHNVQDDNTWRLGLVFANRSTADEWWRAISEATSSIPITKSITRVTPQYYTHDIRVWNMYNFFVDGNIKSISDKFRGRLFITLEYDRSGRGVSVFPPLHIVDHVSGNWYYIRSKTAPHLFWFYDETRNAIYASKEKRTRFKVSIRNPSPQTPKDAIMINSDDVVIHIKESLYVGVDSYLGHIIPTRAYRTFKFGELEGGAIAGIEVAENAEERCSSTFDGASLYFVGPDSSSPGEPWELV
# Experiments:
# Assay in all cases: glycan array binding signal (z-score within array); higher = stronger binding
# Details in all cases: glycan notation: IUPAC condensed, linker removed
# [1] = target: Fuc(a1-2)Gal(b1-3)GlcNAc(b1-2)Man(a1-3)[Fuc(a1-2)Gal(b1-3)GlcNAc(b1-2)Man(a1-6)]Man(b1-4)GlcNAc(b1-4)GlcNAc
# Procedure, shortened: (§1)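 From the Consortium for Functional Glycomics database, 3228 arrays were curated, keeping only those whose protein sequence was available. Binding is given as a within-array Z-score averaged across arrays sharing a protein sequence and across linkers. Negative Z-scores can be read as non-binding.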
# [2] = target: Fuc(a1-2)Gal(b1-3)[Fuc(a1-4)]GlcNAc(b1-2)Man(a1-3)[Fuc(a1-2)Gal(b1-3)[Fuc(a1-4)]GlcNAc(b1-2)Man(a1-6)]Man(b1-4)GlcNAc(b1-4)[Fuc(a1-6)]GlcNAc(b1-4)[Fuc(a1-6)]GlcNAc
# Procedure, shortened: as §1
# [3] = target: Fuc(a1-2)Gal(b1-4)GlcNAc(b1-2)Man(a1-3)[Fuc(a1-2)Gal(b1-4)GlcNAc(b1-2)Man(a1-6)]Man(b1-4)GlcNAc(b1-4)[Fuc(a1-6)]GlcNAc
# Procedure, shortened: as §1
# [4] = target: Fuc(a1-2)Gal(b1-4)[Fuc(a1-3)]GlcNAc(b1-2)Man(a1-3)[Fuc(a1-2)Gal(b1-4)[Fuc(a1-3)]GlcNAc(b1-2)Man(a1-6)]Man(b1-4)GlcNAc(b1-4)[Fuc(a1-6)]GlcNAc
# Procedure, shortened: as §1
# [5] = target: Fuc(a1-2)[Gal(a1-3)]Gal(b1-4)[Fuc(a1-3)]GlcNAc
# Procedure, shortened: as §1
# [6] = target: Fuc(a1-2)[GalNAc(a1-3)]Gal(b1-4)[Fuc(a1-3)]GlcNAc(b1-3)GalNAc
# Procedure, shortened: as §1
# [7] = target: Fuc(a1-2)[GalNAc(a1-4)]Gal(b1-4)GlcNAc
# Procedure, shortened: as §1
# [8] = target: Fuc(a1-3)[Gal(b1-4)]GlcNAc6S
# Procedure, shortened: as §1
# [9] = target: Fuc(b1-3)GlcNAc
# Procedure, shortened: as §1
# [10] = target: Gal(a1-3)Gal(b1-3)GlcNAc(b1-2)Man
# Procedure, shortened: as §1
# [11] = target: Gal(a1-3)Gal(b1-4)[Fuc(a1-3)]GlcNAc
# Procedure, shortened: as §1
# [12] = target: Gal(a1-3)GalNAc
# Procedure, shortened: as §1
# [13] = target: Gal(a1-3)[Gal(a1-4)]Gal(b1-4)GlcNAc
# Procedure, shortened: as §1
# [14] = target: Gal(a1-4)Gal(b1-4)Glc
# Procedure, shortened: as §1
# [15] = target: Gal(b1-3)GalNAc(a1-3)[Fuc(a1-2)]Gal(b1-4)GlcNAc
# Procedure, shortened: as §1
# [16] = target: Gal(b1-3)GlcNAc(b1-3)GalNAc
# Procedure, shortened: as §1
# [17] = target: Gal(b1-3)GlcNAc6S
# Procedure, shortened: as §1
# [18] = target: Gal(b1-3)[Fuc(a1-4)]GlcNAc(b1-2)Man
# Procedure, shortened: as §1
# [19] = target: Gal(b1-3)[Fuc(a1-4)]GlcNAc(b1-2)Man(a1-3)[Gal(b1-3)[Fuc(a1-4)]GlcNAc(b1-2)Man(a1-6)]Man(b1-4)GlcNAc(b1-4)[Fuc(a1-6)]GlcNAc
# Procedure, shortened: as §1
# [20] = target: Gal(b1-3)[Fuc(a1-4)]GlcNAc(b1-6)GalNAc
# Procedure, shortened: as §1
# [21] = target: Gal(b1-4)GlcNAc(b1-3)Gal(b1-4)GlcNAc(b1-2)Man(a1-3)[Gal(b1-4)GlcNAc(b1-3)Gal(b1-4)GlcNAc(b1-2)Man(a1-6)]Man(b1-4)GlcNAc(b1-4)GlcNAc
# Procedure, shortened: as §1
# [22] = target: Gal(b1-4)GlcNAc(b1-3)Gal(b1-4)GlcNAc(b1-2)[Gal(b1-4)GlcNAc(b1-3)Gal(b1-4)GlcNAc(b1-6)]Man(a1-6)[Gal(b1-4)GlcNAc(b1-3)Gal(b1-4)GlcNAc(b1-2)Man(a1-3)]Man(b1-4)GlcNAc(b1-4)[Fuc(a1-6)]GlcNAc
# Procedure, shortened: as §1
# [23] = target: Gal(b1-4)GlcNAc(b1-3)Gal(b1-4)GlcNAc(b1-3)Gal(b1-4)GlcNAc(b1-2)Man(a1-3)[Gal(b1-4)GlcNAc(b1-3)Gal(b1-4)GlcNAc(b1-3)Gal(b1-4)GlcNAc(b1-2)Man(a1-6)]Man(b1-4)GlcNAc(b1-4)GlcNAc
# Procedure, shortened: as §1
# [24] = target: GalNAc(a1-3)GalNAc(b1-3)Gal(a1-4)Gal(b1-4)Glc
# Procedure, shortened: as §1
# [25] = target: GalNAc(b1-4)GlcNAc
# Procedure, shortened: as §1
# [26] = target: GalNAc(b1-4)GlcNAc(b1-3)GalNAc(b1-4)GlcNAc
# Procedure, shortened: as §1
# [27] = target: GlcNAc(a1-4)Gal(b1-4)GlcNAc(b1-3)Gal(b1-4)GlcNAc
# Procedure, shortened: as §1
# [28] = target: GlcNAc(b1-3)Gal(b1-4)GlcNAc(b1-2)[GlcNAc(b1-3)Gal(b1-4)GlcNAc(b1-6)]Man(a1-6)[GlcNAc(b1-3)Gal(b1-4)GlcNAc(b1-2)Man(a1-3)]Man(b1-4)GlcNAc(b1-4)GlcNAc
# Procedure, shortened: as §1
# [29] = target: GlcNAc(b1-3)Gal(b1-4)GlcNAc(b1-3)Gal(b1-4)GlcNAc(b1-2)Man(a1-3)[GlcNAc(b1-3)Gal(b1-4)GlcNAc(b1-3)Gal(b1-4)GlcNAc(b1-2)Man(a1-6)]Man(b1-4)GlcNAc(b1-4)GlcNAc
# Procedure, shortened: as §1
# [30] = target: GlcNAc(b1-3)Gal(b1-4)GlcNAc(b1-3)GalNAc
# Procedure, shortened: as §1
# [31] = target: GlcNAc(b1-3)GalNAc
# Procedure, shortened: as §1
# [32] = target: Neu5Ac(a2-3)Gal(b1-3)GalNAc6S
# Procedure, shortened: as §1
# [33] = target: Neu5Ac(a2-3)Gal(b1-4)GlcNAc(b1-2)[Neu5Ac(a2-3)Gal(b1-4)GlcNAc(b1-4)]Man(a1-3)[GlcNAc(b1-4)][Neu5Ac(a2-3)Gal(b1-4)GlcNAc(b1-2)[Neu5Ac(a2-3)Gal(b1-4)GlcNAc(b1-6)]Man(a1-6)]Man(b1-4)GlcNAc(b1-4)GlcNAc
# Procedure, shortened: as §1
# [34] = target: Neu5Ac(a2-3)Gal(b1-4)[Fuc(a1-3)]GlcNAc(b1-2)Man
# Procedure, shortened: as §1
# [35] = target: Neu5Ac(a2-3)Gal(b1-4)[Fuc(a1-3)]GlcNAc(b1-3)Gal(b1-4)GlcNAc
# Procedure, shortened: as §1
# [36] = target: Neu5Ac(a2-6)Gal
# Procedure, shortened: as §1
# [37] = target: Neu5Ac(a2-6)Gal(b1-4)GlcNAc(b1-2)Man
# Procedure, shortened: as §1
# [38] = target: Neu5Ac(a2-6)Gal(b1-4)GlcNAc(b1-2)Man(a1-3)[GlcNAc(b1-4)][Neu5Ac(a2-6)Gal(b1-4)GlcNAc(b1-2)Man(a1-6)]Man(b1-4)GlcNAc(b1-4)GlcNAc
# Procedure, shortened: as §1
# [39] = target: Neu5Ac(a2-6)Gal(b1-4)GlcNAc(b1-2)[Neu5Ac(a2-6)Gal(b1-4)GlcNAc(b1-4)]Man(a1-3)[GlcNAc(b1-4)][Neu5Ac(a2-6)Gal(b1-4)GlcNAc(b1-4)Man(a1-6)]Man(b1-4)GlcNAc(b1-4)GlcNAc
# Procedure, shortened: as §1
# [40] = target: Neu5Ac(a2-6)Gal(b1-4)GlcNAc(b1-3)Gal(b1-4)GlcNAc(b1-3)Gal(b1-4)GlcNAc(b1-2)Man(a1-3)[Neu5Ac(a2-6)Gal(b1-4)GlcNAc(b1-3)Gal(b1-4)GlcNAc(b1-3)Gal(b1-4)GlcNAc(b1-2)Man(a1-6)]GalNAc
# Procedure, shortened: as §1
# [41] = target: Neu5Ac(a2-8)Neu5Ac(a2-8)Neu5Ac(a2-3)Gal(b1-4)Glc
# Procedure, shortened: as §1
# [42] = target: Neu5Gc(b2-6)Gal(b1-4)GlcNAc
# Procedure, shortened: as §1
# [43] = target: GlcNAc(b1-2)[GlcNAc(b1-4)]Man(a1-3)[GlcNAc(b1-4)][GlcNAc(b1-2)Man(a1-6)]Man(b1-4)GlcNAc(b1-4)GlcNAc
# Procedure, shortened: as §1
# [44] = target: GlcNAc(b1-3)Gal(b1-4)Glc
# Procedure, shortened: as §1
# [45] = target: GlcNAc(b1-3)Gal(b1-4)GlcNAc(b1-6)[Gal(b1-3)]GalNAc
# Procedure, shortened: as §1
# [46] = target: GlcNAc(b1-4)GlcNAc(b1-4)GlcNAc(b1-4)GlcNAc(b1-4)GlcNAc(b1-4)GlcNAc
# Procedure, shortened: as §1
# [47] = target: Man(b1-4)GlcNAc
# Procedure, shortened: as §1
# [48] = target: Neu5Ac(a2-3)Gal(b1-3)GalNAc
# Procedure, shortened: as §1
# [49] = target: Neu5Ac(a2-3)Gal(b1-4)Glc
# Procedure, shortened: as §1
# [50] = target: Neu5Ac(a2-3)Gal(b1-4)GlcNAc(b1-3)Gal(b1-3)GlcNAc
# Procedure, shortened: as §1
# [51] = target: Neu5Ac(a2-3)Gal(b1-4)[Fuc(a1-3)]GlcNAc
# Procedure, shortened: as §1
# [52] = target: Neu5Ac(a2-6)Gal(b1-4)GlcNAc(b1-3)Gal(b1-4)GlcNAc(b1-2)Man(a1-3)[Neu5Ac(a2-6)Gal(b1-4)GlcNAc(b1-3)Gal(b1-4)GlcNAc(b1-2)Man(a1-6)]GalNAc
# Procedure, shortened: as §1
# [53] = target: Neu5Ac(a2-8)Neu5Ac(a2-8)Neu5Ac
# Procedure, shortened: as §1
# [54] = target: Neu5Ac(a2-8)Neu5Gc(a2-3)Gal(b1-4)GlcNAc
# Procedure, shortened: as §1
# [55] = target: Neu5Gc(a2-6)GalNAc
# Procedure, shortened: as §1
binder,measurement,setting,value
B1,glycan array binding signal (z-score),[1],0.133
same,glycan array binding signal (z-score),[2],1.89
same,glycan array binding signal (z-score),[3],-0.142
same,glycan array binding signal (z-score),[4],3.75
same,glycan array binding signal (z-score),[5],0.56
same,glycan array binding signal (z-score),[6],2.29
same,glycan array binding signal (z-score),[7],-0.278
same,glycan array binding signal (z-score),[8],-0.198
same,glycan array binding signal (z-score),[9],-0.094
same,glycan array binding signal (z-score),[10],-0.387
same,glycan array binding signal (z-score),[11],-0.625
same,glycan array binding signal (z-score),[12],0.618
same,glycan array binding signal (z-score),[13],1.47
same,glycan array binding signal (z-score),[14],0.575
same,glycan array binding signal (z-score),[15],-0.258
same,glycan array binding signal (z-score),[16],-0.188
same,glycan array binding signal (z-score),[17],-0.064
same,glycan array binding signal (z-score),[18],3.92
same,glycan array binding signal (z-score),[19],-0.246
same,glycan array binding signal (z-score),[20],-0.061
same,glycan array binding signal (z-score),[21],7.59
same,glycan array binding signal (z-score),[22],0.555
same,glycan array binding signal (z-score),[23],2.11
same,glycan array binding signal (z-score),[24],-0.385
same,glycan array binding signal (z-score),[25],4.83
same,glycan array binding signal (z-score),[26],0.347
same,glycan array binding signal (z-score),[27],-0.376
same,glycan array binding signal (z-score),[28],8.95
same,glycan array binding signal (z-score),[29],3.67
same,glycan array binding signal (z-score),[30],0.083
same,glycan array binding signal (z-score),[31],-0.315
same,glycan array binding signal (z-score),[32],0.438
same,glycan array binding signal (z-score),[33],-0.481
same,glycan array binding signal (z-score),[34],-0.405
same,glycan array binding signal (z-score),[35],-0.026
same,glycan array binding signal (z-score),[36],-0.415
same,glycan array binding signal (z-score),[37],-0.092
same,glycan array binding signal (z-score),[38],-0.309
same,glycan array binding signal (z-score),[39],-0.055
same,glycan array binding signal (z-score),[40],7.51
same,glycan array binding signal (z-score),[41],-0.429
same,glycan array binding signal (z-score),[42],-0.155
B2,glycan array binding signal (z-score),[43],2.76
same,glycan array binding signal (z-score),[44],-0.04
same,glycan array binding signal (z-score),[45],-0.253
same,glycan array binding signal (z-score),[46],-0.328
same,glycan array binding signal (z-score),[47],-0.209
same,glycan array binding signal (z-score),[48],6.35
same,glycan array binding signal (z-score),[49],8.35
same,glycan array binding signal (z-score),[50],0.2
same,glycan array binding signal (z-score),[51],-0.437
same,glycan array binding signal (z-score),[52],-0.35
same,glycan array binding signal (z-score),[53],0.72
same,glycan array binding signal (z-score),[54],-0.304
same,glycan array binding signal (z-score),[55],-0.242
